# A selection: hits, their analogues and other compounds. The true share with any hit is near 0.87%.
# WRN helicase inh: blocks human WRN helicase; Potency, µM (highest dose often 114 µM), inactives show at the highest dose activity change, negative = inhibition, hits mostly inhibitors; Q14191; WRN helicase unwinding, fluorescent forked duplex, kinetic; 360,000 compounds, 0.46% hits; note: nearly all actives have a fitted effect of over 55% in size
# Target sequence (Q14191 whole entry, looked up): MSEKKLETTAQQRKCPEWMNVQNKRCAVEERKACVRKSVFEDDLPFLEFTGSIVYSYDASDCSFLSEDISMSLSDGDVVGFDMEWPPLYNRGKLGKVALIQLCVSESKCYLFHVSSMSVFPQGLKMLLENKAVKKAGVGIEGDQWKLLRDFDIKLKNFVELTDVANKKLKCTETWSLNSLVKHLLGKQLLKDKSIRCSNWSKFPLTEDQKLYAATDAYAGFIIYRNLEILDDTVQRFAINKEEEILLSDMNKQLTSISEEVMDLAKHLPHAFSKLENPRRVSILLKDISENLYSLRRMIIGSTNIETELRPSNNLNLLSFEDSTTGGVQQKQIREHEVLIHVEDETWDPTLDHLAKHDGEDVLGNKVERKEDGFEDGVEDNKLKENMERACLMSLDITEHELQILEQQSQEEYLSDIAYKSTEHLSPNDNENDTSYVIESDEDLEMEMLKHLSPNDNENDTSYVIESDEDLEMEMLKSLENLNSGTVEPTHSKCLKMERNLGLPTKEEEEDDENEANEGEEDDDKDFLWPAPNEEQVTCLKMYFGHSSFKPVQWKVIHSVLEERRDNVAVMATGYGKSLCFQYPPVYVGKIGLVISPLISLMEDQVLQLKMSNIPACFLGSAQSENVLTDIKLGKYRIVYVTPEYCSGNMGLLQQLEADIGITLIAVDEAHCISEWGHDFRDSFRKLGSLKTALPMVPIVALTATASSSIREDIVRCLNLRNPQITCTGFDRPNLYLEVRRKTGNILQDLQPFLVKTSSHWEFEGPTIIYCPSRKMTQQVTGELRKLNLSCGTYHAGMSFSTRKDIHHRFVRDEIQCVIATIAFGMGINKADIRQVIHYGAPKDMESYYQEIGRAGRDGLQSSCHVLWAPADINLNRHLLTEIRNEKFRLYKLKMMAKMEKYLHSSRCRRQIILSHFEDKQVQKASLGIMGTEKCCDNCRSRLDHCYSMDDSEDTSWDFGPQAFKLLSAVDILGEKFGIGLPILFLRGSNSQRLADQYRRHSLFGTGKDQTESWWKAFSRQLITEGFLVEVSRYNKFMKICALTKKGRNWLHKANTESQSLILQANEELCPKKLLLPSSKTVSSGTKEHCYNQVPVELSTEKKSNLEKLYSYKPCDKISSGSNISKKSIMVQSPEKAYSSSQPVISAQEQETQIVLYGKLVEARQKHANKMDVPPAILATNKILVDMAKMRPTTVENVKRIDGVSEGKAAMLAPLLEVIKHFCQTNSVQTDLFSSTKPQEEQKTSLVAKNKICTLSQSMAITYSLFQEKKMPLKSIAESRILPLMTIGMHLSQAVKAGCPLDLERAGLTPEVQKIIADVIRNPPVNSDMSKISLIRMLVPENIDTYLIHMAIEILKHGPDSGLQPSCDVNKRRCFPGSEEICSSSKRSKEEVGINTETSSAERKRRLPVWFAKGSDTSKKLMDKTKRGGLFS
#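 Enzyme (20 nM final) and test compound sit together 15 min at room temperature before substrate addition. Substrate is a single-forked duplex oligonucleotide (100 nM) labelled with fluorophore and quencher, with 2 mM ATP; helicase unwinding raises red fluorescence, read kinetically.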
# RECQ1 inh-1: blocks DNA unwinding by human RECQ1. RECQ1 DNA unwinding, red fluorescence kinetic read. P46063. Potency, µM (highest dose often 57.3 µM), for inactives: at the highest dose activity, negative = inhibition, usual class: inhibitors. 240,000 compounds, 0.54% hits;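 note: plate controls were vehicle for no effect and no enzyme for full effect; nearly all actives have a fitted effect of over 30% in size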
#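 50 nM RECQ1T1 preincubated 15 min with compound in Tris pH 8.0 buffer with MgCl2, DTT, Tween-20 and 2.5 ug/ml poly(dI-dC); started with 200 nM TAMRA/BHQ-2 forked duplex and 2 mM ATP. Unwinding read as fluorescence (525/598 nm), two reads 2 h apart.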
# FEN1 inh: blocks human flap endonuclease 1; 390,000 compounds, 0.35% hits; AID 588795; P39748; Recombinant FEN1 flap cleavage, fluorescence, 15 min; Potency, µM (doses to about 114 µM), for the others: at the top dose activity change, negative = inhibition, hits mostly inhibitors; note: nearly all actives have a fitted effect of over 65% in size
#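 Quantitative HTS format: each compound was titrated, incubated with 10 nM nuclease for 15 min at room temperature, then challenged with flap substrate at 50 nM final. Signal change over 15 min gave concentration–effect curves.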
# APE1 inh: blocks human APE1 abasic DNA cleavage; P27695; recombinant APE1, TAMRA/BHQ-2 abasic DNA cleavage fluorescence; Potency, µM (doses to about 65.8 µM), inactives show top-dose activity change, negative = inhibition, usual class: inhibitors; 350,000 compounds, 0.35% hits; AID 2517;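 note: plate controls were vehicle for no effect and reference inhibitor for full effect; nearly all actives have a fitted effect of over 55% in size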
#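 Quantitative HTS: incision of a TAMRA/BHQ-2 double-stranded substrate bearing a tetrahydrofuran abasic site by 0.75 nM APE1 raises fluorescence. Substrate 50 nM final, added after 15 min compound preincubation at room temperature; progress as third-minus-first kinetic read difference.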
# BLM helicase inh: Bloom syndrome helicase (human) inhibition; P54132; recombinant BLM DNA unwinding, fluorescence dequenching; Potency, µM (titrated, usually from 56.1 µM), for the others: at the highest dose activity change, negative = inhibition, usual class: inhibitors; 350,000 compounds, 0.2% hits;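 note: plate controls were vehicle for no effect and no enzyme for full effect; nearly all actives have a fitted effect of over 35% in size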
# RECQ1 inh conf: confirmation of human RECQ1 helicase inhibitors | shares compounds with RECQ1 inh-1 | RECQ1 helicase DNA unwinding, fluorescence | AID 2708 | Potency, µM (highest dose often 229 µM), for the others: at the top dose activity change, negative = inhibition, actives largely listed as inhibitors | 610 compounds, 28% hits; note: nearly all actives have a fitted effect of over 45% in size
# ADP FP counter: displaces ADP in a fluorescence polarization counter-screen for RECQ1 hits | shares compounds with RECQ1 inh-1 | ADP fluorescence polarization displacement counterscreen | Potency, µM (highest dose often 228 µM), for the others: top-dose activity change, negative = inhibition, usual class: inhibitors | 530 compounds, 27% hits; note: nearly all actives have a fitted effect of over 45% in size
# RECQ1 inh-2: confirmation of human RECQ1 helicase inhibitors; shares compounds with RECQ1 inh-1; recombinant RECQ1 DNA unwinding, red fluorescence; Potency, µM (series often up to 119 µM), without a hit: at the top dose activity, negative = inhibition, most hits filed as inhibitors; 1,100 compounds, 15% hits; AID 504841; note: nearly all actives have a fitted effect of over 50% in size
# An asterisk follows results filed as active; i = inactive; ? = inconclusive; . = not tested or not shown; [ ] = remark or other dose. Calls come from the whole dose curve; as a rule, active = well fitted curve in the direction sought with a large enough effect; inconclusive = small, poorly fitted or top-dose-only effect, or another doubt; inactive = no such curve, though single readings can be large; an effect the other way counts as inactive or inconclusive. Unless noted, % is set by controls: 0 for no effect and ±100 for the full control effect; potency is the fitted concentration of half-maximal effect.
SMILES,WRN helicase inh,RECQ1 inh-1,FEN1 inh,APE1 inh,BLM helicase inh,RECQ1 inh-2,others
Cc1cc(C)cc(NC(=O)CSc2nc3c([nH]c4ccccc43)c(=O)n2-c2ccc(F)cc2)c1,.,.,14%,.,4%,.,
Cc1ccc(NC(=O)CN2C(=O)S/C(=C\c3ccc(C(=O)O)cc3)C2=O)cc1,1%,.,26%,?,-9%,.,
COc1ccc(Cn2nnnc2C(c2cccnc2)N2CCN(c3ccc(O)cc3)CC2)cc1 (centres undefined),-4%,1.3µM*,1%,10%,-2%,0%,RECQ1 inh conf=0%[114 µM];ADP FP counter=8%[91.9 µM]
CCc1ccc(NC(=O)N2CCN(c3nnc(C)c4c(C)n(-c5ccc(Cl)cc5)nc34)CC2)cc1,.,.,0%,.,-4%,.,
OC[C@H]1O[C@@H](O[C@H]2[C@H](O)[C@@H](O)[C@H](O)O[C@@H]2CO)[C@H](O)[C@@H](O)[C@@H]1O,.,.,.,-1%,.,.,
Cc1ccc(N2CC(C(=O)NCCC(C)C)CC2=O)cc1 (centres undefined),4%,-3%,9%,3%,-1%,.,
O=C(N/C=C/c1ccco1)NCc1ccccc1,?,?,?,?,-10%,-27%,
Cc1nc(/N=C(\N)NC(=O)c2ccccc2)nc2ccccc12,-3%,-9%,5%,3%,3%,.,
COCC(=O)N(C)C1(c2nnnn2CCOC(=O)Nc2cccc3ccccc23)CCCC1,-15%,32µM*,-11%,-9%,-13%,-9%,
CC(C)(C)N[S+](=O)([O-])c1cccc(-c2nnc(SCc3ccc(C(=O)O)cc3)n2-c2ccc(F)cc2)c1,.,.,.,26%,.,.,
CCOc1ccc(CCNC(=O)CCCn2nc(C)c3sc4ccccc4c3c2=O)cc1OCC,.,.,1%,.,-3%,.,
O=C(OC(C(=O)O)C(OC(=O)c1ccccc1)C(=O)NCc1ccccc1)c1ccccc1 (centres undefined),2%,-8%,-10%,14%,-3%,.,
O=C(O)c1c2c(nc3ccc(S(=O)(=O)N4CCC(C(=O)N5CCCCC5)CC4)cc13)CCCC2,-12%[57.1 µM],?,-5%,-10%,-6%,8%,
Cn1c(SCCC#N)nnc1-c1ccc(F)cc1,.,i,.,-2%,1%,.,
N=C1/C(=C\c2ccc(SCc3ccccc3)o2)C(=O)N=C2SC(CC(=O)N3CCOCC3)=NN12,-13%,?,-15%,-8%,-23%,-29%,
O=C1C(Cl)=C(Nc2ccccc2)C(=O)c2ccccc21,-6%,-1%,-10%,-6%,-14%,.,
CCOc1ccc(NC(=O)CSc2nnc(CC)c(CC)n2)cc1,.,.,-2%,.,-1%,.,
O=C1c2ccccc2C(=O)c2c1cccc2-n1nnc2ccccc21,-4%,i,-10%,-6%,-2%,.,
CCN(CC)c1ccc(/C=C(\C#N)C(N)=O)cc1,-5%,i,3%,-6%,-1%,.,
COc1cc(/C=N\N=C2/SC(CC(=O)O)C(=O)N2c2ccc(O)cc2)ccc1O (centres undefined),-14%,-6%,-4%,-7%,0%,.,
O=C(Cn1c(=O)n(Cc2nc(-c3ccccc3)no2)c(=O)c2cc3c(cc21)OCO3)Nc1ccc(Cl)cc1,.,.,15%,.,-3%,.,
Nc1cccc2c(=O)[nH]ccc12,.,20µM*,.,-7%,-13%,.,RECQ1 inh conf=?;ADP FP counter=50µM*
CCOC(=O)c1ccc(CC(=O)c2ccc(O)cc2O)o1,-5%,-3%,-1%,-2%,0%,.,
Cc1cc(/C=N/Nc2ccc([N+](=O)[O-])cn2)c(C)n1-c1ccc(C(=O)O)cc1,50µM*,18µM*,?,?,?,.,RECQ1 inh conf=?
CN(C)c1ccc(N=Cc2cccc3ccccc23)cc1,.,.,-2%,.,.,.,
SMILES,WRN helicase inh,RECQ1 inh-1,FEN1 inh,APE1 inh,BLM helicase inh,RECQ1 inh-2,others
Cc1ccc(/C=C/C(=O)NCc2ccccn2)o1,50µM*,?,-26%,?,?,18µM*,
Cc1occc1C(=O)NCCCCNC(=O)c1ccoc1C,-1%,-2%,10%,-1%,1%,.,
COC(=O)c1cc2ccsc2n1Cc1nc(-c2ccc(OC)cc2)oc1C,-24%,32µM*,-2%,-2%,-4%,-23%,
COc1cc(/C=C2\SC(=Nc3ccccc3)NC2=O)cc(Cl)c1O,?,.,?,-10%,-11%,.,
CCOc1ccccc1/C=C(\NC(=O)c1ccccc1)C(=O)NCCC(=O)O,-27%[57.1 µM],-16%,2%,-3%,6%,.,RECQ1 inh conf=0%;ADP FP counter=2%
CC(=O)Nc1nonc1-c1nnc(SCC(=O)Nc2cccc(F)c2)n1-c1ccccc1,.,.,-7%,.,-4%,.,
CC(C)(Oc1ccc(Cl)cc1)C(=O)NC1=NN(c2ccccc2)C(=O)C1,-22%,?,-12%,10%,-6%,-20%,
CCc1ccc(-n2c(SCC(=O)N3Cc4ccccc4CC3C(=O)O)nnc2-c2ccncc2)cc1 (centres undefined),-7%[11.6 µM],i,-3%,-3%,0%,.,RECQ1 inh conf=20%;ADP FP counter=-6%
CC(NC(=O)Nc1ccc(O)cc1)(C(F)(F)F)C(F)(F)F,-2%[57.1 µM],?,-10%,-10%,-24%,15%,
NC(=O)CSc1nc2scc(-c3ccco3)c2c(=O)n1-c1ccccc1,?,28µM*,?,11%,?,?,RECQ1 inh conf=?;ADP FP counter=-5%[91.9 µM]
Cc1ccc(-c2cc(C(=O)N3CC(C)OC(C)C3)c3ccccc3n2)o1 (centres undefined),-4%,.,7%,-3%,.,.,
Cc1nc(/N=C(\N)NC(=O)N2c3ccccc3Sc3ccccc32)nc2ccccc12,-14%,-6%,1%,-9%,6%,.,RECQ1 inh conf=3%;ADP FP counter=-5%
Oc1ccc(N2CCN(c3nc(-c4cccs4)nc4ccccc34)CC2)cc1,-15%,?,?,19%,-6%,?,
CCCCn1c(CCC(=O)O)nc2cc(S(=O)(=O)N(CC)CC)ccc21,-22%,-25%,-1%,-2%,-4%,.,RECQ1 inh conf=89µM*;ADP FP counter=11%
O=C1/C(=C/c2ccncc2)SC(=S)N1Cc1ccccc1,-14%,i,-7%,-4%,3%,.,
Cc1cccc(SCc2noc(C(=O)NCC3CCCO3)c2C(=O)O)c1 (centres undefined),-3%,-10%,-1%,-1%,0%,.,
